# RPL19A-GFP yeast: RPL19A-GFP expression modulators in yeast, primary screen, cell-based, S. cerevisiae, multiplex flow cytometry, MLPCN | S. cerevisiae RPL19A-GFP strain, 3 h; active compounds read low | percent response vs DMSO, % at 10 µM | hit rate 0.3% among 330,000 | AID 2025, 2009;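 active means percent response vs DMSO below 50%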;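 further: median channel GFP fluorescence of the barcoded RPL19A-GFP strain; ratio of sample median GFP to plate DMSO average so 100% = DMSO; lower means less RPL19A-GFP as with rapamycin TOR inhibition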
# AGP1-GFP MLPCN: modulators of AGP1-GFP expression in yeast TOR pathway, primary screen, cell-based, multiplex flow cytometry, S. cerevisiae, MLPCN library | 3 h; GFP as percent of DMSO wells | GFP response vs DMSO, % at 10 µM | hit rate 0.02% among 320,000;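 active means GFP response relative to DMSO above a set limit, near screen average plus 3 SD, cut at about 150% in these data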;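 further: median GFP channel fluorescence of the gated AGP1 strain per well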
# LAP4-GFP MLPCN: modulators of LAP4-GFP expression in yeast, primary screen, S. cerevisiae, multiplex flow cytometry, MLPCN library | 3 h; median GFP as percent of DMSO wells | AID 2023, 2009 | hit rate 0.34% among 320,000 | GFP response vs DMSO, % at 10 µM;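 active means GFP response vs DMSO above a set limit, about the screen mean plus 3 SD, cut at about 150% in these data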
# MEP2-GFP yeast: modulators of MEP2-GFP levels in yeast, primary screen, S. cerevisiae, multiplex flow cytometry, MLPCN library. AID 2016, 2009. GFP response vs DMSO, % at 10 µM. S. cerevisiae MEP2-GFP strain, 3 h; 100% = DMSO control level. hit rate 0.51% among 330,000;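 active means GFP response versus DMSO above a set limit, roughly screen mean plus 3 SD, cut at about 180% in these data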;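 further: median GFP fluorescence of the barcode-gated MEP2-GFP cells per well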
# CIT2 TOR yeast: modulators of CIT2-GFP expression in yeast, primary screen, S. cerevisiae, GFP fusion, multiplex flow cytometry, MLPCN library | GFP response vs DMSO, % at 10 µM | hit rate 0.065% among 320,000 | AID 2029, 2009 | S. cerevisiae CIT2-GFP strain, 3 h; 100 means same as DMSO wells;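 active means GFP response relative to DMSO above a set limit, near the screen mean plus 3 SD, cut at about 150% in these data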;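 further: ratio of well median GFP fluorescence to mean of DMSO wells on the plate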
# LAP4 cherry2: LAP4-GFP expression modulators in yeast, confirmation, cell-based, second cherry pick, flow cytometry; shares compounds with LAP4-GFP MLPCN; AID 2621, 2010; GFP response vs DMSO, % at 10 µM; hit rate 20% among 590; S. cerevisiae LAP4-GFP strain, 3 h;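 active means GFP signal as percent of the solvent control above about 150%, meaning raised reporter expression, limit read from the data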;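 further: ratio of well median GFP fluorescence to plate DMSO mean so 100% = DMSO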
# MEP2-GFP pick2: modulators of MEP2-GFP levels in yeast, confirmation, S. cerevisiae, flow cytometry GFP, second cherry picks; hit rate 10% among 590; GFP response vs DMSO, % at 10 µM; AID 2622, 2010; shares compounds with LAP4-GFP MLPCN; S. cerevisiae MEP2-GFP strain, 3 h;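 active means GFP signal above 150% of the solvent control wells, that is a rise of more than half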;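 further: median channel GFP fluorescence of all gated yeast cells per well; ratio of median GFP to plate DMSO average so 100% = DMSO level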
# RPL19A GFP CP2: RPL19A-GFP modulators in TOR pathway yeast, confirmation, cell-based, S. cerevisiae, flow cytometry, second cherry pick. hit rate 3% among 590. shares compounds with LAP4-GFP MLPCN. AID 2623, 2010. GFP response vs DMSO, % at 10 µM. S. cerevisiae RPL19A-GFP strain, 3 h; active compounds read low; 100% means same as DMSO wells;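 active means under 65% GFP response relative to DMSO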;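 further: median GFP channel fluorescence per well over the all cells gate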
# CIT2-GFP pick2: modulators of CIT2-GFP expression in yeast, confirmation, flow cytometry, second cherry pick, single plex; hit rate 8% among 590; AID 2624, 2010; S. cerevisiae CIT2-GFP strain, 3 h; DMSO control wells read 100%; shares compounds with LAP4-GFP MLPCN; GFP response vs DMSO, % at 10 µM;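 active means GFP response vs DMSO above about 150%, limit read from the data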;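 further: median green fluorescence per well over all gated yeast cells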
# AGP1-GFP pick2: AGP1-GFP expression modulators, hit retest, confirmation, cell-based, flow cytometry, S. cerevisiae, cherry pick set 2; shares compounds with LAP4-GFP MLPCN; S. cerevisiae AGP1-GFP strain, 3 h; percent response vs DMSO, % at 10 µM; 590 tested, under 10 active;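 active means over 150 percent of DMSO response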;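 further: median GFP channel fluorescence over all cells without mother daughter split; sample median GFP divided by mean DMSO control so 100% equals DMSO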
# s288c autofluor: compound autofluorescence in yeast s288c, dose response, artefact control for yeast TOR pathway GFP screen, s288c strain. shares compounds with LAP4-GFP MLPCN. S. cerevisiae s288c, 520 nm autofluorescence, flow cytometry, 3 h; active compounds read high; zero means same as solvent-only cells. fluorescence change (kMESF span) at 33 µM. 610 tested, under 10 active;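 active means fluorescence span over the dose series, or activity score, above about 33, limit read from the data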
# * marks the source's active call; other numbers are inactive results; ? = inconclusive; . = not tested or not shown; [ ] = remark or other dose. Only some compounds are listed: those with a hit (about 0.93% of all), similar ones and a draw of the others.
SMILES,RPL19A-GFP yeast,AGP1-GFP MLPCN,LAP4-GFP MLPCN,MEP2-GFP yeast,CIT2 TOR yeast,LAP4 cherry2,MEP2-GFP pick2,RPL19A GFP CP2,CIT2-GFP pick2,AGP1-GFP pick2,s288c autofluor
COc1ccc(/C=C/C(=O)NC(=S)N2CCN(c3ccccn3)CC2)cc1,104.1,106.7,118.4,103.1,101.4,.,.,.,.,.,.
CC(C)CC(=O)NC(=S)Nc1nc(-c2ccccc2)cs1,62.2,24.7,96.8,137.6,78.6,98.2,96.1,99.5,105.7,97.9,0
CC(NC(=O)c1ccco1)C(=O)N1CCCCC1 (stereo not given),100.1,113.0,91.3,109.5,150.1*,100.0,103.2,100.7,99.5,98.2,.
Cc1ccc(NC(=O)c2cc3ccccc3oc2=N)cc1,103.3,99.4,101.0,107.3,101.7,.,.,.,.,.,.
O=C(CCC(=O)c1ccccc1)Nc1ccccc1OC(F)F,109.2,104.3,111.0,113.8,99.9,.,.,.,.,.,.
CCCCS(=O)(=O)/C=C\C=C/S(=O)(=O)CCCC,99.0,85.2,172.6*,108.8,77.3,214.4*,126.5,93.7,143.6,99.8,1
CC[C@]1(c2ccccc2OC)ON(c2ccccc2C(F)(F)F)C1=O,93.1,81.1,117.8,100.0,85.5,150.0,119.8,103.4,117.6,110.0,0
CCC(C)(C)NC(=O)C(c1ccc(C)cc1)N(Cc1ccco1)C(=O)Cn1nnc2ccccc21 (stereo not given),98.6,102.3,95.3,103.0,100.0,.,.,.,.,.,.
CCOC(=O)c1ccc(OC(=O)CCCCCN=C(N)N)cc1,101.4,97.5,102.7,95.5,96.7,.,.,.,.,.,.
CN(C)S(=O)(=O)c1cccc(C(=O)Nc2ccccc2C(=O)NC2CC2)c1,91.7,114.8,151.9*,108.9,92.5,103.8,104.8,100.4,101.8,97.7,.
CN(C)c1ccc(NC(=O)Nc2ccc3c(c2)nnn3C)cc1,104.9,97.4,88.2,99.0,107.4,.,.,.,.,.,.
COC(=O)c1cc(C(=O)Nc2ccc(C)cn2)cc([N+](=O)[O-])c1,95.1,84.4,86.6,85.2,91.1,.,.,.,.,.,.
COc1cccc(/C=C2\C(=O)N(c3cccc(C)c3)C(=O)c3ccccc32)c1,95.5,93.9,154.4*,95.6,74.1,.,.,.,.,.,0
CCCCN1C[C@H](Cc2ccccc2)[C@@H](CC(=O)NCc2ccc(OC)cc2)C1=O,88.5,102.2,159.2*,141.3,101.2,97.1,99.8,101.7,106.3,104.7,.
COc1ccc(NC(=O)CC(C)=O)c(OC)c1,.,.,.,.,.,100.2,92.6,100.8,104.3,98.3,.
CC(=O)c1ccc(NC(=O)CN(C)CC(=O)Nc2cccc(F)c2)cc1,93.4,90.8,90.5,93.5,83.8,.,.,.,.,.,.
Oc1ccc(N=Nc2ccccc2)o1,111.5,95.7,164.8*,96.8,111.6,.,.,.,.,.,0.41
COc1ccc(/C=C/C(=O)c2cc(Br)ccc2O)cc1OC,92.7,87.9,127.7,111.6,106.7,.,.,.,.,.,.
O=c1c2c3n(c(=S)nc2[nH]n1-c1ccccc1)CCCCC3,104.4,104.4,82.4,104.5,119.0,.,.,.,.,.,.
Cc1cc(C)c(NC(=O)CCCCCNC2CCCCC2)c(C)c1,103.4,102.2,97.9,108.2,104.3,.,.,.,.,.,.
O=C(CSCc1ccccc1)N=Nc1c(O)[nH]c2ccccc12,101.1,98.0,90.2,99.6,98.4,.,.,.,.,.,.
CCN1/C(=C/C=C/C=C/C=C/c2sc3ccccc3[n+]2CC)Sc2ccccc21,?,90.4,124.1,114.4,101.5,.,.,.,.,.,.
CCS(=O)(=O)c1ccc2c(c1)N(S(=O)(=O)c1cccs1)CC(C(=O)O)O2 (stereo not given),96.6,109.4,105.2,98.1,124.8,.,.,.,.,.,.
COCCCNC(=O)c1c(N)n(-c2ccccc2)c2nc3ccccc3nc12,93.1,.,.,105.6,.,.,.,.,.,.,.
CCOc1cc(/C=N/NC(=O)c2ccc3c(c2)OCCO3)cc(Br)c1O,102.5,100.6,96.1,99.1,91.9,.,.,.,.,.,.
SMILES,RPL19A-GFP yeast,AGP1-GFP MLPCN,LAP4-GFP MLPCN,MEP2-GFP yeast,CIT2 TOR yeast,LAP4 cherry2,MEP2-GFP pick2,RPL19A GFP CP2,CIT2-GFP pick2,AGP1-GFP pick2,s288c autofluor
CCCCC(Sc1nc(N)c(NC(=O)c2ccco2)c(=O)[nH]1)C(=O)O (stereo not given),93.8,96.8,101.2,94.0,96.4,.,.,.,.,.,.
O=C(O)c1cccc(NC(=S)NC(=O)c2cccc(OCc3ccccc3)c2)c1,94.3,93.9,115.6,99.7,89.1,.,.,.,.,.,.
CCOC(=O)c1cnc(Cc2ccccc2)[nH]c1=O,110.6,102.7,98.6,101.0,106.5,.,.,.,.,.,.
C/C(=N\Nc1ccc(C(=O)O)cc1)c1ccc2c(c1)Nc1ccccc1S2,95.7,97.2,94.6,101.2,90.5,.,.,.,.,.,.
C[C@@]12C(=O)Nc3ccc(Cl)cc3C(=O)N1[C@H]1c3ccccc3OC[C@@H]1[C@@H]2c1ccccc1,104.2,90.4,156.9*,94.2,85.7,132.3,120.5,95.9,91.8,97.8,.
Cc1ccc(NC(=O)COC(=O)COc2cccc3c2OC(C)(C)C3)cc1C,106.7,91.4,166.7*[may fluoresce green],212.2*[may fluoresce green],157.5*[may fluoresce green],98.1,99.8,102.5,98.4,100.8,.
COc1ccc(OC)c2sc(N3CCN(C(=O)c4ccc([N+](=O)[O-])s4)CC3)nc12,95.1,85.5,160.3*,106.2,87.7,136.3,143.2,97.2,147.4,99.5,.

# From PubChem
